Compound activity as filed in PubChem BioAssay.
Sampled rows, rich in hits. Any-hit rate of the full collection: about 2.8%.
PAFAH1B2 inh: PAFAH1B2 (human) inhibition. P68402. inhibition, % at 3.39 µM. 340,000 compounds, 1.2% hits. AID 492953. recombinant PAFAH1B2, FP-rhodamine activity probe, fluorescence polarization;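 active = inhibition above the mean of all tested compounds plus 3 SD, cut at about 24% in these data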;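 note: 0% = enzyme with DMSO and 100% = wells lacking PAFAH1B2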
Target sequence (P68402 whole entry, looked up): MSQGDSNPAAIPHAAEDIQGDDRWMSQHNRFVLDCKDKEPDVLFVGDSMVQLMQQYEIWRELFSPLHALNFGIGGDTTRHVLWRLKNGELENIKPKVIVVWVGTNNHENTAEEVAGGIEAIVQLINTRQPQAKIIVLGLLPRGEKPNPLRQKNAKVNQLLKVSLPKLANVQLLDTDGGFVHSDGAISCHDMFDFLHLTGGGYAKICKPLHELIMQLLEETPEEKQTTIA
PME-1 primary: PME-1 (human) inhibition; recombinant PME-1, FP-Rh probe fluorescence polarization; inhibition, % at 5.9 µM; 320,000 compounds, 0.53% hits; Q9Y570;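 active = inhibition above the campaign mean of all compounds plus 3 SD, cut at about 26% in these data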;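 note: competitive labeling of PME-1 active site by serine hydrolase directed probe; 0% = PME-1 with DMSO and 100% = wells lacking PME-1 enzyme; inhibitors block probe labeling so polarization falls and inhibition rises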
PAFAH2 FP inh: PAFAH2 (human) inhibition; inhibition, % at 3.39 µM; 340,000 compounds, 0.99% hits; Q99487; AID 492956; recombinant PAFAH2, FP-rhodamine activity probe, fluorescence polarization;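 active = inhibition above the mean over all tested compounds plus 3 SD, cut at about 30% in these data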;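 note: inhibitors block probe labeling of enzyme so polarization drops; 0% = enzyme with DMSO and 100% = wells lacking PAFAH2 protein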
Fam108B counter: counter-screen for RBBP9 inhibitors: inhibitors of mouse Fam108B | recombinant Fam108B, FP-Rh probe fluorescence polarization | inhibition, % at 9.51 µM | 300,000 compounds, 0.33% hits | AID 1947;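 active = inhibition above the screen mean inhibition plus 3 SD, computed separately per campaign, cut at about 18% in these data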;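 note: inhibitors lower polarization as less probe binds the enzyme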
pPAFAH FP inh: pPAFAH (human) enzyme inhibition; Q13093; recombinant pPAFAH, FP-rhodamine probe fluorescence polarization; inhibition, % at 3.39 µM; 330,000 compounds, 1.5% hits;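 active = inhibition above the mean inhibition across the screen plus 3 SD, cut at about 25% in these data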;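 note: inhibitors block binding of the rhodamine activity-based probe so polarization drops; 0% = enzyme with DMSO and 100% = wells lacking pPAFAH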
Target sequence (Q13093 whole entry, looked up): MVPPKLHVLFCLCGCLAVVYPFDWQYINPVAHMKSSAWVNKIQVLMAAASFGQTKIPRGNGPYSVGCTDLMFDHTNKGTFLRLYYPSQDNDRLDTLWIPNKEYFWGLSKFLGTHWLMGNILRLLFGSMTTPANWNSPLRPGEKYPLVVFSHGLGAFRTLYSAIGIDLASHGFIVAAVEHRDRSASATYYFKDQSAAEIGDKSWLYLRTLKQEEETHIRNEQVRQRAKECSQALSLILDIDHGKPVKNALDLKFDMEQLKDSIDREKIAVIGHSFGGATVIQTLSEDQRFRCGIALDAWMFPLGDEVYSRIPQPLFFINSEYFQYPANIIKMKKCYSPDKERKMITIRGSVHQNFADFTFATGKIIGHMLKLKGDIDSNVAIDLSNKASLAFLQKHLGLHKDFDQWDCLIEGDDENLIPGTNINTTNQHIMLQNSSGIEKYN
PAFAH1B3 FP inh: inhibitors of human PAFAH1B3. Q15102. recombinant PAFAH1B3, FP-rhodamine probe, fluorescence polarization. inhibition, % at 3.39 µM. 340,000 compounds, 0.28% hits;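 active = inhibition above the screen-wide average of all tested compounds plus 3 SD, cut at about 25% in these data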;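 note: 0% = enzyme with DMSO only and 100% = wells lacking PAFAH1B3 protein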
* marks the source's active call; other numbers are inactive results; / = no result shown.

SMILES | PAFAH1B2 inh | PME-1 primary | PAFAH2 FP inh | Fam108B counter | pPAFAH FP inh | PAFAH1B3 FP inh
COc1ccc2oc(=O)c(/C(C)=N/Nc3nc(-c4cc(C)ccc4C)cs3)cc2c1 | 3.2 | -2.3 | 2.4 | -3.3 | 5.0 | -1.2
Cn1cccc1CC(=O)N/N=C\c1c2ccccc2cc2ccccc12 | 5.1 | 0.4 | 16.8 | -4.7 | 27.1* | 1.3
O=C(Nc1sc(-c2ccccc2)cc1C(=O)O)c1ccccc1 | 32.1* | 16.6 | 14.9 | 13.8 | 23.8 | 8.6
CCOC(=O)CC(=O)NC(CC(=O)OC)c1ccc(C(C)C)cc1 (centres undefined) | 28.5* | -9.2 | 6.3 | -7.9 | -0.3 | 6.1
CC(C)(O)c1cc2ccc(C#Cc3ccsc3)cc2c(=O)o1 | 1.6 | -6.3 | -4.6 | / | 4.5 | 6.4
COc1cc(/C=C2/SC(=S)NC2=O)ccc1OS(=O)(=O)c1ccc(C)cc1 | 43.0* | -9.4 | -4.9 | -1.8 | 5.1 | -5.1
Cc1oc2cc(Br)c(O)c(Br)c2c1-c1ccccc1 | 16.1 | 5.6 | 71.9* | -2.2 | 17.3 | -3.6
COC(=O)C1(C)COP(=O)(NC23CC4CC(CC(C4)C2)C3)OC1 (centres undefined) | 6.2 | / | 2.1 | / | / | 1.1
COc1cccc(/C=N/NC(=O)c2ccc3nc[nH]c3c2)c1O | 5.6 | 1.4 | 0.9 | -4.4 | 8.3 | 2.9
O=C(NCC(c1ccco1)N1CCCCC1)c1ccc(COc2ccc(Cl)cc2)cc1 (centres undefined) | 30.7* | / | -3.7 | / | / | 6.5
O=C(COC(=O)c1ccc[nH]c1=O)NC1CCCC1 | 0.6 | -2.4 | -2.0 | -1.0 | 1.7 | 0.1
C=CC[n+]1c(-c2ccc(Cl)cc2Cl)csc1Nc1ccc(NC(C)=O)cc1 | 7.8 | 7.2 | 32.7* | 1.1 | 24.8* | 9.9
CCN1CCN(C(=O)c2ccc(CSc3ccc(C)cc3)cc2)CC1 | 40.0* | -4.5 | 11.6 | -3.0 | 4.5 | 6.2
COc1ccc(C(=O)CCC(=O)N2CCN(c3ccc([N+](=O)[O-])cc3)CC2)cc1 | 2.4 | -1.3 | -1.2 | 1.1 | 1.8 | -0.7
CCOC(=O)C1CCN(Cc2ccc(OC)c(OCc3ccccc3)c2)CC1 | 5.2 | 1.2 | -2.3 | 0.9 | 2.9 | 8.2
CC(/C=C/c1ccccc1)=N/NC(=O)CNC(=O)c1ccccc1F | 4.5 | -0.7 | 1.2 | -0.2 | 3.4 | 5.8
CCOc1ccc([C@@H]2CC=C(C(=O)O)[C@H](c3cccc(Cl)c3)N2S(=O)(=O)c2ccc(C)cc2)cc1 | 19.1 | -2.7 | 3.2 | 1.6 | 5.8 | 2.5
Clc1ccc(N=C2SCC3CCCCN23)cc1 (centres undefined) | 0.9 | -1.2 | 4.5 | 0.6 | 1.3 | -4.5
O=S(=O)(NC1CCCCCCC1)c1ccccc1 | 11.4 | 2.1 | 3.3 | -2.5 | 6.3 | 1.6
CCCCn1c(=O)nc2n(-c3ccc(C)cc3)c3ccccc3cc-2c1=O | -1.5 | -1.7 | -5.2 | -3.1 | 0.3 | 6.2
O=C(CNC(=O)c1nc[nH]c1C(=O)NCC(=O)OCc1ccccc1)OCc1ccccc1 | 0.9 | -2.2 | 5.1 | -1.6 | 9.9 | -0.5
CC1Oc2ccccc2C=C1/C=N/Nc1ccc(C(=O)O)cc1 (centres undefined) | 5.5 | 33.6* | 8.3 | 0.1 | 16.8 | 7.8
COc1ccc(OC)c(N(C(=O)c2ccco2)C(C(=O)NC2CCCC2)c2ccc(N3CCOCC3)cc2)c1 (centres undefined) | 6.2 | 0.9 | -15.1 | 1.5 | 6.1 | 2.2
Cc1cc(C)c(S(=O)(=O)NCC(c2cccnc2)N2CCN(Cc3ccccc3)CC2)c(C)c1 (centres undefined) | 2.0 | 0.0 | -2.9 | 0.5 | -6.1 | 5.0
O=C(c1ccccc1)N1CCC(c2nc3c(nnn3Cc3ccccc3Cl)c(=O)[nH]2)CC1 | 0.7 | 20.8 | 17.5 | 6.2 | 2.3 | 5.1
SMILES | PAFAH1B2 inh | PME-1 primary | PAFAH2 FP inh | Fam108B counter | pPAFAH FP inh | PAFAH1B3 FP inh
COc1ccc(N=C2NC(=O)/C(=C/c3ccc(O)c(OC)c3)S2)cc1 | 3.5 | 7.3 | 19.8 | 7.0 | 17.1 | 7.5
COc1cc(/C=C2\SC(=S)N(CCCCC(=O)O)C2=O)ccc1OS(=O)(=O)c1ccc(C)cc1 | 30.1* | 0.7 | 9.2 | 0.1 | 12.9 | 2.8
COc1ccc(Cl)cc1NC(=O)CN1CCC(NC(=O)C2CC2)CC1 | 1.6 | -6.2 | -1.3 | -3.2 | -1.9 | -2.0
NC(Cc1c[nH]c2ccc(OCc3ccccc3)cc12)C(=O)O (centres undefined) | 12.5 | 6.9 | -0.6 | 1.6 | 25.9* | 9.0
Cc1ccc(C)c(NC(=S)NCCSc2ccc(Cl)cc2)c1 | 37.2* | 2.7 | -4.7 | -3.5 | 2.6 | 1.1
O=C(COC(=O)/C=C/c1ccc(Cl)cc1Cl)NCCC1=CCCCC1 | 0.8 | 2.7 | -3.6 | 1.9 | 4.8 | 3.0
O=C(COC(=O)Cc1ccc(Br)cc1)NCC1CCCCC1 | 9.1 | 3.3 | 4.8 | -5.1 | 30.9* | 1.3
Clc1ccc(SCCCCn2ccnc2)cc1 | 71.1* | -0.4 | 1.9 | 1.1 | 4.6 | 8.6
COc1ccc2oc(=O)c(-c3csc(Nc4ccc(O)cc4)n3)cc2c1 | 8.2 | 18.7 | -5.2 | 3.7 | 29.1* | 17.0
O=C(c1ccccc1)c1coc2c1C(=O)c1ccccc1C2=O | 2.9 | 5.9 | 47.6* | 7.4 | 0.7 | 28.6*
COc1ccccc1CNC(=O)COC(=O)c1ccco1 | 5.6 | / | 20.1 | / | 0.4 | -7.5
O=C(O)C1(c2ccccc2)CCN(S(=O)(=O)c2ccccc2)CC1 | 16.1 | -4.9 | -2.2 | -4.2 | 4.5 | 5.8
CC(=O)N1CCSc2ccc(S(=O)(=O)Nc3ccc(C)cc3)cc21 | 8.4 | 5.6 | 11.9 | 6.5 | 24.9* | 2.1
COc1ccc(NS(=O)(=O)c2ccc(O)c(C(=O)OCC(=O)NC(C)C3CC4CCC3C4)c2)cc1 (centres undefined) | 17.1 | 0.5 | 20.3 | -3.0 | 31.5* | 3.3
COc1ccccc1C(=O)ON=C1c2ccccc2-c2ccccc21 | 1.1 | -6.2 | 57.0* | -19.3 | 29.2* | 4.0
Cc1oc(-c2ccc3ccccc3c2)nc1CN(C)C(C)c1ccncn1 (centres undefined) | 9.0 | 28.9* | 4.4 | -2.6 | 9.8 | 3.9
CCOc1cc(C(=O)OCC(=O)c2c(C)[nH]c3ccccc23)ccc1OCC(=O)N1CCOCC1 | 2.3 | -2.4 | -3.4 | -1.9 | -4.8 | 2.9
Cc1ccc(/C=c2\sc3nc(-c4ccccc4Br)nn3c2=O)o1 | 6.8 | -11.7 | 13.1 | 3.5 | 24.1 | -1.6
CC1(OC(=O)c2ccc(Cl)nc2)C(=O)C=C2C=C(c3ccsc3)OC=C2C1=O (centres undefined) | / | -1.1 | / | 4.9 | 46.7* | /
O=C(/C=C/c1ccco1)OCc1nnc(-c2ccc(Cl)cc2)o1 | 1.0 | -1.2 | 66.7* | 3.1 | 28.1* | 8.1
CCOc1ncccc1C(=O)OCC(=O)Nc1c(C)cc(C)cc1C | 5.1 | 2.4 | 33.5* | 4.1 | 26.4* | 3.3
O=C(CSc1ccc2ccccc2c1)NCCc1ccc(O)c(O)c1 | 10.8 | 4.3 | 4.0 | -1.4 | 26.8* | 5.6
Cc1nn(C(C)C(=O)NCc2cccs2)c(C)c1[N+](=O)[O-] (centres undefined) | 2.1 | -1.5 | -0.6 | 2.0 | 6.9 | 2.8
COc1ccc(C(=O)NCC(c2ccccc2)N2CCCC2)cc1S(=O)(=O)N1CCOCC1 (centres undefined) | 0.8 | 5.1 | 3.3 | / | 4.3 | -0.3
